Reference: PubChem BioAssay (NCI)
Compounds without any hit were thinned out: in the full panel of roughly 83,000, 20% have a hit.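 Interpretation: 100, growth as untreated; towards 0, rising growth inhibition; 0, no net growth; 0 to -100, cell death. Compounds scoring below 10 were considered active.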 A number with no mark means an inactive call. Calls of active or inactive are those of the source.

These compounds were tested on HL-60(TB) leukemia (assay: NCI-60 one-dose screen, 48 h (100 = growth as untreated, 0 = no growth, -100 = all killed)). Settings: 10 µM unless noted.
With `C#Cc1nc(C2=C(C)/C(=N/OCc3ccccc3)CC2)cs1` the growth was -54.1% (active).
With `O=C(N/N=C\c1ccc(F)cc1)c1ccc2nc(-c3ccc(Br)cc3)[nH]c2c1` the growth was 78.8%.
In the case of `Cc1ccc(-c2csc(N/N=C/c3nc4ccccc4n3C3CC3)n2)cc1`, the growth is reported as 7.25% (active).
`COC(=O)[C@@H](Cc1c[nH]c2ccccc12)NC(=O)CCCCOc1cc(O)c2c(=O)cc(-c3ccccc3)oc2c1` gave a growth of 84.1%.
`O=C1C(SCc2ccccc2)=C(Cl)CN1c1ccccc1` gave a growth of 72.6%.
Work on `Oc1ccc(CSc2nnc(-c3ccc(Cl)cc3)o2)c2cccnc12` yielded a growth of 12.6%.
In the case of `Cc1cccc2c3c(sc12)C(c1ccc(F)cc1)C(C#N)=C(/N=C/c1ccc(Cl)cc1)O3` (configuration not stated), the growth is reported as 2.41% (active).
For `CSc1nccc(-c2c(-c3ccc(F)c(OCc4ccc(F)cc4)c3)nc3sccn23)n1`, the growth was 78%.
`N/C(=N\c1nc2ccc([N+](=O)[O-])cc2s1)C(Cl)(Cl)Cl` showed a growth of 20.7%.
`C#C[C@]1(O)CC[C@H]2[C@@H]3CC=C4c5sc(Nc6ncccc6C)nc5CC[C@]4(C)[C@H]3CC[C@@]21C` was tested, and the growth was -29.6% (active).
With `O=C(c1ccc(O)c(C(=O)N2Cc3ccc(OCCC[P+](c4ccccc4)(c4ccccc4)c4ccccc4)cc3C2)c1)N1Cc2cccc(F)c2C1` the growth was 57.8%.
`COc1ccc(NC(=O)CSc2nnc(-c3ccc4nc(-c5ccc(OC)c(OC)c5)[nH]c4c3)o2)cc1OC` showed a growth of 111%.
Compound `COc1ccc(N2CCN(C(=O)CSc3ccc(-c4nc5cc(C)c(C)cc5[nH]4)cn3)CC2)cc1` has a growth of 29.4%.
Work on `CCCc1[nH]c(-c2cc(N)ccc2Cl)c2c1C(=O)CCCC2` yielded a growth of 92.4%.
`Nc1nc(-c2cccc([N+](=O)[O-])c2)c(N=Nc2cccc([N+](=O)[O-])c2)s1` was tested, and the growth was 118%.
`COc1ccc(/C=C/C(=O)c2nnn(-c3ccc(Br)cc3)c2C)cc1OC` showed a growth of 47.1%.
In the case of `Cn1cc(-c2cc3ncnc(Nc4ccc(CC(=O)Nc5nc(C(C)(C)C)cs5)cc4)c3s2)cn1`, the growth is reported as 29.2%.
Compound `NS(=O)(=O)c1ccc(Nc2nc(N/N=C/c3ccc([N+](=O)[O-])cc3)nc(Nc3ccccc3)n2)cc1` has a growth of 35%.
`CC(C)C[C@@H]1N[C@@]2(C(=O)Nc3ccccc32)[C@@H](c2ccc(F)cc2)[C@@H]1C(=O)c1ccc(O)cc1` gave a growth of 105%.
Work on `NS(=O)(=O)c1cccc(Nc2nc(SCC(=O)c3ccc(Cl)cc3)nc3c2CCC3)c1` yielded a growth of 111%.
In the case of `O=C(NCCn1ccnc1)c1ccc(-c2nc3ccc4[nH]ncc4c3c3c2CCCC3)cc1`, the growth is reported as 76.9%.
In the case of `O=C(CSc1nc2ccccc2c(=O)n1-c1ccc(S(=O)(=O)Nc2ccc(Cl)nn2)cc1)Nc1ccc(S(=O)(=O)Nc2ccc(Cl)nn2)cc1`, the growth is reported as 96.4%.
In the case of `CSc1ccc(/C(=N/N=C(N)N)c2ccc(F)cc2)cc1`, the growth is reported as -31.7% (active).
`CC1(COc2ccc3ncc(C#Cc4cncc(C(=O)Nc5cccc(C(F)(F)F)c5)c4)n3n2)COC1` gave a growth of 39.9%.
Compound `C[C@]12CC[C@H]3[C@@H](CC=C4C[C@@H](O)CC[C@@]43C)[C@@H]1CC[C@@H]2[C@](C)(O)CCc1cccnc1` has a growth of 47.6%.
Compound `CC(C)NC(=O)c1cc(-c2ccc(NC(=O)Nc3ccc(F)c(C(F)(F)F)c3)cc2)nc2cccnc12` has a growth of 109%.
With `CCCCCCNC(=O)Oc1ccc(/C(=C(/C)c2ccc(OC)cc2)c2ccc(OCCN3CCCCCC3)cc2)cc1` the growth was -0.81% (active).
